# This is one part of a sample in which the strongest signals are shown more often than they occur.
# B1: Cohesin-hMARCO (Homo sapiens) (protein)
# chain: LDDLDAVRIKVDTVNAKPGDTVRIPVRFSGIPSKGIANCDFVYSYDPNVLEIIEIEPGDIIVDPNPDKSFDTAVYPDRKIIVFLFAEDSGTGAYAITKDGVFATIVAKVKEGAPNGLSVIKFVEVGGFANNDLVEQKTQFFDGGANVGDTTEPATPTTPVTTPTTTDDLDAASVRIVGSSNRGRAEVYYSGTWGTICDDEWQNSDAIVFCRMLGYSKGRALYKVGAGTGQIWLDNVQCRGTESTLWSCTKNSWGHHDCSHEEDAGVECSVHHHHHH
# Assays:
# Assay in all cases: glycan array binding signal (z-score within array); higher = stronger binding
# Conditions in all cases: glycan notation: IUPAC condensed, linker removed
# GalNAc(b1-3)Gal = molecular target: GalNAc(b1-3)Gal
# Method in brief: (§1)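 Negative Z-scores can be read as non-binding. The Z-score is calculated within each array and then averaged across arrays of one protein sequence at different concentrations or buffers and across linkers. Arrays, 3228 in all, were curated from the Consortium for Functional Glycomics database and kept only where the protein sequence was available.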
# Glc(a1-4)Glc = molecular target: Glc(a1-4)Glc
# Method in brief: as §1
# [1] = molecular target: GlcNAc(a1-4)Gal(b1-4)GalNAc
# Method in brief: as §1
# [2] = molecular target: GlcNAc(a1-4)Gal(b1-4)GlcNAc(b1-3)Gal(b1-4)[Fuc(a1-3)]GlcNAc(b1-3)Gal(b1-4)[Fuc(a1-3)]GlcNAc
# Method in brief: as §1
# [3] = molecular target: GlcNAc(b1-2)Man(a1-3)[GlcNAc(b1-2)Man(a1-6)]Man(b1-4)GlcNAc(b1-4)GlcNAc
# Method in brief: as §1
# [4] = molecular target: GlcNAc(b1-3)Gal(b1-4)GlcNAc(b1-3)Gal(b1-4)GlcNAc(b1-2)Man(a1-3)[GlcNAc(b1-3)Gal(b1-4)GlcNAc(b1-3)Gal(b1-4)GlcNAc(b1-2)Man(a1-6)]Man(b1-4)GlcNAc(b1-4)[Fuc(a1-6)]GlcNAc
# Method in brief: as §1
# [5] = molecular target: GlcNAc(b1-3)Gal(b1-4)GlcNAc(b1-6)[GlcNAc(b1-3)Gal(b1-3)]GalNAc
# Method in brief: as §1
# GlcNAc(b1-3)GalNAc = molecular target: GlcNAc(b1-3)GalNAc
# Method in brief: as §1
# [6] = molecular target: Man(a1-2)Man(a1-2)Man(a1-3)Man
# Method in brief: as §1
# [7] = molecular target: Man(a1-2)Man(a1-6)[Man(a1-3)]Man(a1-6)[Man(a1-2)Man(a1-2)Man(a1-3)]Man
# Method in brief: as §1
# [8] = molecular target: Man(a1-3)[Man(a1-6)]Man(b1-4)GlcNAc(b1-4)[Fuc(a1-6)]GlcNAc
# Method in brief: as §1
# Man(a1-6)Man = molecular target: Man(a1-6)Man
# Method in brief: as §1
# [9] = molecular target: Neu5Ac(a2-3)Gal(b1-3)GlcNAc6S
# Method in brief: as §1
# [10] = molecular target: Neu5Ac(a2-3)Gal(b1-3)[Neu5Ac(a2-6)]GalNAc
# Method in brief: as §1
# Neu5Ac(a2-3)Gal(b1-4)Glc = molecular target: Neu5Ac(a2-3)Gal(b1-4)Glc
# Method in brief: as §1
# [11] = molecular target: Neu5Ac(a2-3)Gal(b1-4)GlcNAc(b1-2)Man
# Method in brief: as §1
# [12] = molecular target: Neu5Ac(a2-3)Gal(b1-4)GlcNAc(b1-2)[Neu5Ac(a2-3)Gal(b1-4)GlcNAc(b1-4)]Man(a1-3)[GlcNAc(b1-4)][Neu5Ac(a2-3)Gal(b1-4)GlcNAc(b1-2)[Neu5Ac(a2-3)Gal(b1-4)GlcNAc(b1-6)]Man(a1-6)]Man(b1-4)GlcNAc(b1-4)GlcNAc
# Method in brief: as §1
# [13] = molecular target: Neu5Ac(a2-3)Gal(b1-4)GlcNAc(b1-3)Gal(b1-4)GlcNAc
# Method in brief: as §1
# [14] = molecular target: Neu5Ac(a2-3)Gal(b1-4)GlcNAc(b1-3)Gal(b1-4)GlcNAc(b1-6)[Gal(b1-3)]GalNAc
# Method in brief: as §1
# [15] = molecular target: Neu5Ac(a2-3)Gal(b1-4)GlcNAc(b1-6)[Gal(b1-3)]GalNAc
# Method in brief: as §1
# [16] = molecular target: Neu5Ac(a2-3)Gal(b1-4)[Fuc(a1-3)]GlcNAc(b1-3)Gal(b1-4)[Fuc(a1-3)]GlcNAc(b1-3)Gal(b1-4)[Fuc(a1-3)]GlcNAc
# Method in brief: as §1
# Neu5Ac(a2-6)Gal(b1-4)Glc = molecular target: Neu5Ac(a2-6)Gal(b1-4)Glc
# Method in brief: as §1
# [17] = molecular target: Neu5Ac9Ac(a2-3)Gal(b1-3)GlcNAc
# Method in brief: as §1
# [18] = molecular target: Neu5Gc(a2-3)Gal(b1-4)GlcNAc(b1-3)Gal(b1-4)GlcNAc(b1-2)Man(a1-3)[Neu5Gc(a2-3)Gal(b1-4)GlcNAc(b1-3)Gal(b1-4)GlcNAc(b1-2)Man(a1-6)]Man(b1-4)GlcNAc(b1-4)GlcNAc
# Method in brief: as §1
binder,measurement,setting,value
B1,glycan array binding signal (z-score),GalNAc(b1-3)Gal,3.14
same,glycan array binding signal (z-score),Glc(a1-4)Glc,-0.037
same,glycan array binding signal (z-score),[1],-0.39
same,glycan array binding signal (z-score),[2],-0.104
same,glycan array binding signal (z-score),[3],-0.381
same,glycan array binding signal (z-score),[4],-0.453
same,glycan array binding signal (z-score),[5],-0.586
same,glycan array binding signal (z-score),GlcNAc(b1-3)GalNAc,-0.3
same,glycan array binding signal (z-score),[6],3.08
same,glycan array binding signal (z-score),[7],-0.013
same,glycan array binding signal (z-score),[8],-0.571
same,glycan array binding signal (z-score),Man(a1-6)Man,3.28
same,glycan array binding signal (z-score),[9],0.039
same,glycan array binding signal (z-score),[10],-0.255
same,glycan array binding signal (z-score),Neu5Ac(a2-3)Gal(b1-4)Glc,-0.436
same,glycan array binding signal (z-score),[11],0.296
same,glycan array binding signal (z-score),[12],-0.288
same,glycan array binding signal (z-score),[13],-0.514
same,glycan array binding signal (z-score),[14],-0.369
same,glycan array binding signal (z-score),[15],-0.481
same,glycan array binding signal (z-score),[16],-0.404
same,glycan array binding signal (z-score),Neu5Ac(a2-6)Gal(b1-4)Glc,-0.411
same,glycan array binding signal (z-score),[17],4.33
same,glycan array binding signal (z-score),[18],0.016

# Reference: the supplement of paper PMC8728848
